The values that follow come from PubChem BioAssay (NCATS).

One test concerns CAOV3. Briefly: Primary qHTS to identify gynecologic anti-cancer compounds using libraries of approved drugs and bioactive compounds (AID 1345084). Further: nearly all actives have a fitted effect of over 55% in size. Conditions: Gynecologic cancer cell panel viability, ATPlite luminescence, 48 h; series mostly up to 57.5 µM. The procedure, abridged:
(§1)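 Cytotoxicity screen measuring ATP content by luciferase luminescence. Each compound is applied at five concentrations for 48 h at 37 C with 5% CO2.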

For another test, the system named is CASKI. The description is as above. Conditions: Gynecologic cancer cell panel viability, ATPlite luminescence, 48 h; series mostly up to 57.5 µM. The procedure, abridged:
as §1
A general note: In ATP-based viability assays light output follows the ATP content of the culture.

The next test relates to PA-1. Described as above. Conditions: Gynecologic cancer cell panel viability, ATPlite luminescence, 48 h; series mostly up to 57.5 µM. In outline:
as §1

A further test relates to SKOV3. Described as above. Conditions: Gynecologic cancer cell panel viability, ATPlite luminescence, 48 h; series mostly up to 57.5 µM. The procedure, abridged:
as §1

A further test has as its system Tov112D. The test is described as above. Conditions: Gynecologic cancer cell panel viability, ATPlite luminescence, 48 h; series mostly up to 57.5 µM. The procedure, abridged:
as §1

A further test relates to OV90. Described as above. Conditions: Gynecologic cancer cell panel viability, ATPlite luminescence, 48 h; series mostly up to 57.5 µM. The procedure, abridged:
as §1

The test system of another test is Es-2. The test is described as above. Conditions: Gynecologic cancer cell panel viability, ATPlite luminescence, 48 h; series mostly up to 57.5 µM. The procedure, abridged: as §1
For another test, the system named is HeLa. The test is described as above. Conditions: Gynecologic cancer cell panel viability, ATPlite luminescence, 48 h; series mostly up to 57.5 µM. In outline:
as §1

For another test, the system named is Tov-21-G. The description is as above. Conditions: Gynecologic cancer cell panel viability, ATPlite luminescence, 48 h; series mostly up to 57.5 µM. In outline:
as §1

A short description of test [1]: qHTS assay to identify inhibitors of the type 1 interferon - major histocompatibility complex class I in skeletal muscle: Counter screen cell viability and HiBit confirmation (AID 1347412). Further: nearly all actives have a fitted effect of over 60% in size. Conditions: iHSKM muscle cells + IFN-b, HiBiT or CellTiter-Glo, 24 h; HiBiT. The procedure, abridged: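 HLA-B*08:01–HiBiT knock-in immortalized human myoblasts (C25cl48) stimulated with 4.0 ng/ml human IFN-beta and dosed with compound in a 12-point 1:3 titration (top final 46 uM). After 24 hrs at 37 C, HiBiT lytic luminescence or CellTiter Glo ATP read out.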

A further test relates to JEG-3. Briefly: Primary qHTS to identify gynecologic anti-cancer compounds using libraries of approved drugs and bioactive compounds (AID 1345084). Further: nearly all actives have a fitted effect of over 55% in size. Conditions: Gynecologic cancer cell panel viability, ATPlite luminescence, 48 h; series mostly up to 57.5 µM. In outline:
as §1
On the technique in general: In qHTS, concentration-response curves come from the screen itself.

A further test has as its system Hek293T. Described as above. Conditions: Gynecologic cancer cell panel viability, ATPlite luminescence, 48 h, control line for the selectivity index; series mostly up to 57.5 µM. In outline: as §1

Molecules are shown by their SMILES. Results filed as inconclusive are left out. Activity calls are given as the source filed them. The call rests on the fitted dose curve; in most records, active means well fitted curve in the direction sought with a large enough effect; inconclusive means small, poorly fitted or top-dose-only effect, or another doubt; inactive means no such curve, though single readings can be large; an effect the other way counts as inactive or inconclusive.
Potency means the concentration at half of the fitted maximal effect.

On to `CCN(CC)CCN(Cc1ccc(-c2ccc(C(F)(F)F)cc2)cc1)C(=O)Cn1c(SCc2ccc(F)cc2)nc(=O)c2c1CCC2`, for which the Potency in the test with CAOV3 is 12.6 µM (active); in the test with CASKI it was 25.1 µM (active); in the test with PA-1 it was 28.2 µM (active); in the test on SKOV3, 7.94 µM (active); in the test on Tov112D it was 35.5 µM (active).

`CC(O)c1cc(C(=O)N[C@@H](C)Cn2ccc(-c3ccc(C#N)c(Cl)c3)n2)n[nH]1` (stereo not given in full): the Potency result with CAOV3 and in the test on OV90 was “inactive” throughout.

In the case of `Cc1cc(Nc2ncc3cc(-c4c(Cl)cccc4Cl)c(=O)n(C)c3n2)ccc1F`, the Potency in the test with CAOV3 is 3.16 µM (active); with Es-2 it was 7.94 µM (active); in the test with HeLa it was 3.55 µM (active); with PA-1, 3.98 µM (active); in the test on SKOV3, 3.55 µM (active); with Tov-21-G, 3.98 µM (active). In the test on Tov112D, the Potency was 3.55 µM (active).

As for `COc1cc2ncnc(Nc3ccc(F)c(Cl)c3)c2cc1NC(=O)/C=C/CN1CCCCC1`, the Potency with CAOV3 is 22.4 µM (active); with SKOV3 it was 10 µM (active); in test [1], 19.8 µM (active). Moreover, the Potency result with OV90 is “inactive”.

With `COc1ccc(-c2cnc(-c3cccc4c3-c3ccccc3C4=O)o2)cc1`, the Potency result in the test with CAOV3 is “inactive”. For the same compound, the Potency with Es-2 was 0.158 µM (active); with HeLa, 0.199 µM (active); in the test with JEG-3, 2 µM (active); in the test on PA-1, 0.355 µM (active); in the test with SKOV3 it was 0.158 µM (active); in the test on Tov-21-G it was 0.141 µM (active). Further, the Potency in the test on Tov112D is 0.178 µM (active).

Take `CC1(C)C2CC(OC3OC(COC4OCC(O)(CO)C4O)C(O)C(O)C3O)C1(C)CC2O` (stereo not given): the Potency result in the test with CAOV3, in the test on CASKI and in the test on OV90 was “inactive” throughout.

`Cc1cccc(/C=N/Nc2cc(N3CCOCC3)n3nc(-c4ccncc4)cc3n2)c1`: the Potency was 8.91 µM (active) with CAOV3, 2 µM (active) in the test with OV90 and 3.98 µM (active) with Tov112D.

In the case of `CC[C@]12C=CCN3CC[C@@]4(c5cc([C@@]6(C(=O)OC)C[C@H]7C[C@@H](C(C)(F)F)CN(Cc8c6[nH]c6ccccc86)C7)c(OC)cc5N(C)[C@H]4[C@@](O)(C(=O)OC)[C@@H]1OC(C)=O)[C@@H]32`, in the test with CAOV3, the Potency entry is “inactive”. Further, the Potency is 1 µM (active) in the test on Es-2; 0.631 µM (active) with HeLa; 0.355 µM (active) in the test on PA-1; 0.562 µM (active) in the test with Tov-21-G; 0.251 µM (active) in the test with Tov112D.

`C=C1C(=O)O[C@H](CCC)[C@H]1C(=O)O`: the Potency result with CAOV3, in the test on Es-2, in the test on HeLa, with Hek293T, in the test with JEG-3 and in the test with OV90 was “inactive” in each case. In addition, the Potency entry with PA-1, with Tov-21-G and in the test with Tov112D was “inactive” in each case.

Consider `Cn1nnc(-c2ccc(-c3ccc(N4C[C@H](COP(=O)(O)O)OC4=O)cc3F)cn2)n1`, for which the Potency result in the test on CAOV3 was “inactive”. The Potency in the test with CASKI is 12.6 µM (active); in the test on OV90, 20 µM (active).

`CC(=O)N1CCN(C(=O)Cc2ccc(Nc3ncc(F)c(Nc4ccc(C(=O)Nc5ccccc5Cl)cc4)n3)cc2)CC1`: the Potency in the test with CAOV3 was 31.6 µM (active); in the test on HeLa it was 7.94 µM (active); in the test with PA-1 it was 11.2 µM (active); in the test on SKOV3, 22.4 µM (active); with Tov-21-G it was 25.1 µM (active); in the test with Tov112D, 3.98 µM (active). Moreover, the Potency entry with JEG-3 and with OV90 was “inactive” throughout.

Consider `C=CC(=O)Nc1cc(Nc2nccc(-c3c[nH]c4ccccc34)n2)c(OC)cc1N(C)CCN(C)C`, for which the Potency in the test on CAOV3 was 28.2 µM (active); with CASKI, 28.2 µM (active); in the test with Es-2, 20 µM (active); with HeLa it was 15.8 µM (active); with PA-1, 4.47 µM (active).

In the case of `CS(=O)(=O)N(CC(=O)NCC1CC1)c1cc(C(F)(F)F)ccc1Cl`, the Potency entry in the test with CAOV3, in the test on Es-2, in the test with HeLa, with Hek293T, in the test on JEG-3 and in the test with OV90 was “inactive” each time. The Potency entry with PA-1, in the test on SKOV3, with Tov-21-G and in the test on Tov112D was “inactive” each time.

Consider `CN(C)c1nc(NC2CCC(NCCc3ccc(Br)cc3OC(F)(F)F)CC2)nc2ccccc12` (stereo not given), for which the Potency was 3.98 µM (active) with CAOV3; 25.1 µM (active) with Hek293T; 20 µM (active) in the test on JEG-3; 14.1 µM (active) in the test with OV90; 14.1 µM (active) in the test on SKOV3.

On to `C#CCN(Cc1cc2c(=O)[nH]c(C)nc2cc1Br)c1ccc(C(=O)NCc2cccnc2)cc1`, for which, in the test on CASKI, the Potency was 0.447 µM (active).

As to `CC(C)c1nc(-c2ccc(NC(=O)Nc3cccc(C(F)(F)F)c3)c3ccccc23)c2c(N)nccn12`, the Potency is 22.4 µM (active) in the test with CAOV3; 12.6 µM (active) in the test on Es-2; 31.6 µM (active) with HeLa; 15.8 µM (active) in the test on Hek293T; 1.58 µM (active) in the test with OV90; 12.6 µM (active) with PA-1. For the same compound, in the test with SKOV3, the Potency is 28.2 µM (active). The Potency result with JEG-3 was “inactive”.

Take `CO[C@H]1/C=C/C=C/C=C/C[C@H](OC(=O)[C@@H](C)NC(=O)C2CCCCC2)[C@H](C)[C@@H](O)/C(C)=C/CCc2cc(O)cc(c2)NC(=O)C1`: the Potency entry in the test on CAOV3 and in the test on JEG-3 was “inactive” each time. Further, the Potency in the test on Es-2 is 1.78 µM (active); in the test with HeLa, 3.55 µM (active); with Hek293T, 0.708 µM (active); with PA-1 it was 0.355 µM (active); with SKOV3, 3.16 µM (active); in the test with Tov-21-G, 2.82 µM (active).

As for `COc1cc(N2CCOCC2)ccc1Nc1ncc(Cl)c(Nc2ccccc2NS(C)(=O)=O)n1`, the Potency in the test with CAOV3 is 3.55 µM (active); in the test on CASKI, 8.91 µM (active); with HeLa, 3.16 µM (active); with PA-1, 2.82 µM (active); in the test with Tov-21-G, 3.16 µM (active).
